Screening data: PubChem, National Center for Advancing Translational Sciences (NCATS)
Most compounds without a hit are left out; they make up all but 4.2% or so of the library.
a7 integrin act = qHTS for Activators of Integrin-Mediated Alleviation for Muscular Dystrophy; AID 624291, 2012; alpha7betagal myoblasts, beta-gal FDG fluorescence, 48 h; Potency, µM (doses to about 38.3 µM), most hits filed as activators; hit rate 0.064% among 350,000; further: nearly all actives have a fitted effect of over 60% in size
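alpha7betagal+/- myoblasts (passage 13, 250/well) treated 48 h at 37C with compounds at 1:260 dilution of DMSO stock. Lysed, then beta-galactosidase activity read as FDG fluorescence (ex 480/em 540) after 30 min, with pre-read for autofluorescence.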
Mito fusion act = qHTS Assay for Small Molecule Inhibitors of Mitochondrial Division or Activators of Mitochondrial Fusion | Potency, µM (highest dose often 46.1 µM), actives largely listed as activators | hit rate 0.23% among 320,000 | S. cerevisiae fusion-defective mutant growth rescue, CellTiterGlo 48 h | AID 485298, 2010; further: nearly all actives have a fitted effect of over 45% in size
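Read-out: ATP-based luminescence (CellTiterGlo, 10 min ambient) reporting growth of fusion-defective ts yeast after 48 hours at 37C on glycerol/ethanol YPEG medium in the presence of compound.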
SW480 rerep = A quantitative high throughput screen for small molecules that induce DNA re-replication in SW480 colon adenocarcinoma cells; SW480 DNA re-replication, Hoechst DNA content imaging, 48 h; Potency, µM (series often up to 46.1 µM), usual class: activators; hit rate 1.8% among 340,000; AID 624297, 2012; further: nearly all actives have a fitted effect of over 55% in size
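Cells (250 per well) received 23 nL compound or DMSO by pin tool and were kept 48 hr at 37 C, 5% CO2. Nuclei were then stained with Hoechst for 40 min and scanned for DNA content.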
MCF10A rereplic = A quantitative high throughput screen for small molecules that induce DNA re-replication in MCF 10a normal breast cells; MCF 10A DNA re-replication, Hoechst nuclear intensity, 48 h; Potency, µM (titrated, usually from 46.1 µM), most hits filed as activators; hit rate 2.9% among 350,000; AID 624296, 2012; further: nearly all actives have a fitted effect of over 50% in size
A-T KAP1 phos = qHTS Assay for Identifying a Potential Treatment of Ataxia-Telangiectasia; Potency, µM (titrated, usually from 57.5 µM), hits mostly activators; hit rate 0.19% among 320,000; F2112 A-T fibroblasts, KAP-1 phosphorylation AlphaLISA; neocarzinostatin DNA damage 30 min before lysis; AID 485349, 2010; further: nearly all actives have a fitted effect of over 45% in size
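hTERT-immortalized A-T patient fibroblasts (F2112), 500 cells/well in OPTI-MEM, 1% FBS, got compounds for 60 min, then NCS for 30 min at 37C. Lysates were then assayed for phospho-KAP-1 by AlphaLISA (anti-pKAP1 donor, anti-KAP1 acceptor beads), 6 hr at 25C.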
Numbers stand for hits; 0 = inactive; ? = inconclusive; - = no result shown; [ ] = another dose, or the depositor's remark. The call rests on the fitted dose curve; in most records, active means well fitted activation curve with a large enough effect; inconclusive means small, poorly fitted or top-dose-only effect; inactive means no such curve, though single readings can be large or run the other way.

SMILES | a7 integrin act | Mito fusion act | SW480 rerep | MCF10A rereplic | A-T KAP1 phos
CN1c2ccccc2N(C)C1(C)c1ccccc1 | 0 | 0 | 5.8µM | ? | 0
Cc1ccc2nc3nc(NCC4CCCO4)c(C(=O)NC4CCCC4)cc3c(=O)n2c1 (stereo not drawn) | 0 | 0 | 0 | 2.6µM | 0
CCOC(=O)C(=NC(C)(C)C)NNc1cc(Cl)ccc1Cl | 0 | 0 | 0 | ? | 0
Cn1nccc1C(=O)N/N=C/c1c(O)ccc2ccccc12 | 0 | 0 | ? | 16µM | 0
Oc1ccc(C2C=C(c3ccc(F)cc3)Nc3ncnn32)cc1 (stereo not drawn) | 0 | 0 | 10µM | 0 | 0
COc1cc(OC)c(OC)cc1/C=C/C(=O)c1ccc(NS(=O)(=O)c2ccc(C)cc2)cc1 | 0 | 0 | ? | 5.8µM | 0
CC(NC(=O)c1cc2c(=O)n3ccccc3nc2n(CC2CCCO2)c1=N)c1ccccc1 (stereo not drawn) | 0 | 0 | 6.5µM | 5.8µM | 0
C[C@H]1CN([C@@H](C)CO)S(=O)(=O)c2ccc(Br)cc2O[C@@H]1CN(C)C(=O)Cc1ccccc1 | 0 | - | - | - | -
COc1ccccc1C(N)=S | 0 | 0 | 0 | 0 | 0
CCn1c2ccccc2c2cc(NC(=O)CNCc3ccccc3OC)ccc21 | 0 | 0 | 7.3µM | 7.3µM | 0
Fc1ccc(CNC(=S)Nc2cccc(Cl)c2)cc1 | 0 | 0 | 0 | 16µM | 0
COc1ccc(NC(=O)CCC(=O)c2cccs2)cc1S(=O)(=O)Nc1ccc(Cl)cc1 | ? | 0 | 0 | 0 | 0
O=C1[C@@H]2[C@H]3CC[C@H](C3)[C@@H]2C(=O)N1O | 0 | 0 | ? | 1.2µM | 0
CC(=O)Nc1cccc(OCc2c(F)cccc2Cl)c1 | 0 | 0 | 0 | 0 | 0
CC(=O)C1=C(S(=O)(=O)c2ccc(C)cc2)CS(=O)(=O)C1 | 0 | 0 | 15µM | 15µM | 0
CCN(CC)C(=O)c1sc2nc(-c3cccs3)cc(-c3ccc(Cl)cc3)c2c1N | 0 | 0 | 13µM | ? | 0
CC(C)(C)OC(=O)N1CCC(c2c(C(=O)NCC3CCN(C4CCCC4)C3)cnn2-c2cccc(Cl)c2)CC1 (stereo not drawn) | 0 | 0 | ? | ? | 0
Clc1cc(Cl)cc(Nc2ccccc2CN(C/C=C/c2ccc3c(c2)OCO3)Cc2ccccc2)c1 | 0 | - | - | - | -
CCOc1cc(/C=C\[N+](=O)[O-])ccc1OCC(=O)N1CCOCC1 | 0 | 0 | 0 | 6.51µM | 0
Cc1ccc(C)c(NC(=O)CSc2ncnc3nc[nH]c23)c1 | 0 | 0 | 0 | 0 | 0
CCc1nc(Nc2ccc(OC)cc2OC)c2oc3ccccc3c2n1 | 0 | 0 | ? | ? | 0
CC(=O)Nc1nc2c(s1)CCc1ccccc1-2 | 0 | 0 | 0 | ? | 0
Cc1nc(N2CCN(c3ccccc3O)CC2)c2c(-c3ccccc3)csc2n1 | 0 | 0 | ? | 13µM | 0
COC(=O)Nc1nc2ccc(C(=O)c3cccs3)cc2[nH]1 | - | 0 | 0.24µM | 0.21µM | -
N#Cc1c(NC(=O)C2CC(c3ccccc3Cl)=NO2)sc2c1CCC2 (stereo not drawn) | 0 | 0 | 0 | 20.6µM | 0
SMILES | a7 integrin act | Mito fusion act | SW480 rerep | MCF10A rereplic | A-T KAP1 phos
O=C(CN(c1ccccn1)S(=O)(=O)c1ccc(F)cc1)Nc1ccc(F)cc1F | 0 | 0 | 0 | 0 | 0
Cc1ccc(C2NC(=O)c3ccccc3N2)s1 (stereo not drawn) | 0 | 0 | 21µM | ? | 0
C=CCCC(=O)Nc1ccc(Br)cn1 | 0 | 0 | 16µM | 9.2µM | 0
O=S(=O)(CC=CCS(=O)(=O)c1ccccc1)c1ccccc1 | 0 | - | 0 | 0 | -
CC(C)C(=O)Nc1nnc(Cc2c[nH]c3ccccc23)s1 | 0 | 0 | ? | 8.2µM | 0
CCCCc1ccc(NC(=O)CSCc2cc(=O)[nH][nH]2)cc1 | 0 | 0 | 0 | 13µM | 0
COc1cc(C2c3cc4c(cc3C(O)C3COCC23)OCO4)cc(OC)c1OC (stereo not drawn) | 0 | - | 13µM | ? | -
COc1ccccc1NC(=S)NCC1CCCCC1 | ? | 0 | 9.2µM | ? | 0
C/C(O)=C(\N=Nc1cc(C)ccc1O)C(N)=O | 0 | 0 | 0 | 0 | 0
COc1ccc(C(=O)NCCN(C)C)c2nc3ccccc3cc12 | 0 | - | ? | 0 | -
Cc1cc(N/N=C/c2ccc(O)cc2)c2cccc(C)c2n1 | 0 | 0 | ? | ? | 0
COC(=O)/C=c1/s/c(=C(/C#N)C(=O)N2CCOCC2)n(-c2ccccc2)c1=O | 0 | 0 | 0[9.22 µM] | ? | 0
Cc1ccc(NC(=O)C2CCN(C(=O)c3ccccc3C)CC2)nc1 | 0 | 0 | 0 | 0 | 0
OC1(C#Cc2c(-c3ccsc3)oc3ccc(N4CCOCC4)cc23)CCCCC1 | 0 | - | ? | ? | -
COc1cccc(-c2ccc3c(c2)O[C@@H](CN(C)Cc2cncnc2)[C@@H](C)CN([C@H](C)CO)S3(=O)=O)c1 | 0 | - | - | - | -
Cc1ccccc1NC(=O)c1snc2c(=O)[nH]cnc12 | - | 0 | - | - | 0
O=C1NC(c2ccncc2)Nc2ccccc21 (stereo not drawn) | 0 | 0 | 0 | 0 | 0
CCOc1ccc(N(C)S(=O)(=O)c2cc(-c3cc(C)no3)ccc2C(C)C)cc1 | 0 | 0 | ? | ? | 0
O=[N+]([O-])c1cc(CN2CCC(O)CC2)ccc1Cl | 0 | 0 | 0 | 0 | 0
Cc1cc2n(n1)C(c1ccccc1)Nc1ccccc1-2 (stereo not drawn) | 0 | 0 | 0 | 0 | 0
COc1ccc(Nc2nc(C)nc3c2nnn3Cc2ccccc2Cl)c(OC)c1 | 0 | 0 | 0 | 3.3µM | 0
O=C(COC(=O)c1cc(-c2ccccc2)nc2ccccc12)Nc1ccc2c(c1)OCO2 | 0 | 0 | 0 | 5.17µM | 0
Nc1cccc(-c2nc3ccc(C(=O)c4ccccc4)cc3[nH]2)c1 | 0 | 0 | 18µM | ? | 0
CNc1nc(NCc2ccccc2)c2ccccc2n1 | 0 | 0 | 0 | ? | 0
CC(C)(C)C1CCC(=NNc2nc3ccccc3[nH]2)CC1 (stereo not drawn) | 0 | 0 | 16µM | 0 | 0
Cc1cc(N/N=C/c2ccc(O)cc2O)nc(-n2nc(C)cc2C)n1 | 0 | 0 | ? | 5.2µM | 0
O=C(NC1CCCCCC1)c1cc2c(=O)n3ccccc3nc2s1 | 0 | 0 | 18µM | 21µM | 0
COc1ccccc1-c1cc(C(=O)Nc2cc(C)nn2-c2ccccc2)no1 | 0 | 0 | 0 | 1.3µM | 0
